Test results taken from publication PMC7862700, “An all-to-all approach to the identification of sequence-specific readers for epigenetic DNA modifications on cytosine”.

Columns and labels:
Assay in all cases: DAPPL (digital affinity profiling via proximity ligation, sequencing); 10 mM Tris-HCl pH 7.5, 50 mM NaCl, 1 mM DTT, 4% glycerol, room temperature, 30 min; GST-TFs on glutathione beads, 16-mer random dsDNA library, 0.1% formaldehyde crosslink after washing; high values mean tight binding
Settings in all cases: protein: recombinant; tags: N-terminal GST; dsDNA, one strand shown
ELK4 = biological target: T1, ELK4 (Homo sapiens, UniProt P28324-2 1-405)
T1 sequence: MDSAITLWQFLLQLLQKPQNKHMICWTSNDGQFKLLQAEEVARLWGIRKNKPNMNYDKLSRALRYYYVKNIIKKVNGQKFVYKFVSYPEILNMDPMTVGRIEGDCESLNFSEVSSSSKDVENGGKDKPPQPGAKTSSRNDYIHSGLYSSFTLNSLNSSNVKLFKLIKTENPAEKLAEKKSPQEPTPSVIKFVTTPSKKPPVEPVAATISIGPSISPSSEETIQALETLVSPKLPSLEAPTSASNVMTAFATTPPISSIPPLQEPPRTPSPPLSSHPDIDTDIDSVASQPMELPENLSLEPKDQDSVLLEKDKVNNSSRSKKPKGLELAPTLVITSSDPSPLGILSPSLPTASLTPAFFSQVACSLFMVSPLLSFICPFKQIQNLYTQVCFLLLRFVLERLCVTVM
How it was run: (§1)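 GST fusions of human transcription factors were expressed in yeast and captured with glutathione beads. Once given DNA barcodes and pooled alongside a tag-only sample, they were incubated for 30 min at room temperature with 200 nmole of a random double-stranded 16-mer DNA library in Tris/NaCl/DTT/glycerol buffer, then washed, crosslinked (0.1% formaldehyde), proximity-ligated, PCR-amplified and sequenced on an Illumina NextSeq500. The binding signal of each hexamer is its read frequency for a factor divided by its frequency for the tag-only sample.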

ELF3 = biological target: T2, ELF3 (Homo sapiens, UniProt P78545 1-371)
T2 sequence: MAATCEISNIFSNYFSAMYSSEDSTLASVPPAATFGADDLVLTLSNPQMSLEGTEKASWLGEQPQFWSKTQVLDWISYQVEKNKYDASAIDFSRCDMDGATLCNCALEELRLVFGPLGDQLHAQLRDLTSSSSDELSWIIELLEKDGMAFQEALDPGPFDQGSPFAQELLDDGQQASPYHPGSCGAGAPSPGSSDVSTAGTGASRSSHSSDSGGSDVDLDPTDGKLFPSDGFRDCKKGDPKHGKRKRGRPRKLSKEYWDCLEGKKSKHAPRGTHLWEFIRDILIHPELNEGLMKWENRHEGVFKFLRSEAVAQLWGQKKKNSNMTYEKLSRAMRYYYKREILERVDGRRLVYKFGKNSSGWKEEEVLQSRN
How it was run: as §1

ETV1 = ETV1 (Homo sapiens, UniProt P50549 1-477)
Chain of ETV1 (P50549 whole entry): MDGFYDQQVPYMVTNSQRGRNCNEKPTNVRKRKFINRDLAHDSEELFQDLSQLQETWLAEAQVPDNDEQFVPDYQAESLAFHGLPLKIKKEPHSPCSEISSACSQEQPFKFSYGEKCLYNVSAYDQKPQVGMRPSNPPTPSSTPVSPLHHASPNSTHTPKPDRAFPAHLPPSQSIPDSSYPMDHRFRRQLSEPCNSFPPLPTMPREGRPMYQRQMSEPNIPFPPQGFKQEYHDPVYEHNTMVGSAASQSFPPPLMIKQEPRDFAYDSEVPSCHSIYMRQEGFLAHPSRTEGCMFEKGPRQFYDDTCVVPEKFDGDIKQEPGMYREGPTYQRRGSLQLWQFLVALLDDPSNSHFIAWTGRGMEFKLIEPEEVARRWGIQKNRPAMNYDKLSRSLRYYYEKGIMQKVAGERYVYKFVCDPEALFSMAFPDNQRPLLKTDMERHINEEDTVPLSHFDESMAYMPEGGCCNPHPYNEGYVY
How it was run: as §1

ERF = biological target: T3, ERF (Homo sapiens, UniProt P50548 1-548)
T3 sequence: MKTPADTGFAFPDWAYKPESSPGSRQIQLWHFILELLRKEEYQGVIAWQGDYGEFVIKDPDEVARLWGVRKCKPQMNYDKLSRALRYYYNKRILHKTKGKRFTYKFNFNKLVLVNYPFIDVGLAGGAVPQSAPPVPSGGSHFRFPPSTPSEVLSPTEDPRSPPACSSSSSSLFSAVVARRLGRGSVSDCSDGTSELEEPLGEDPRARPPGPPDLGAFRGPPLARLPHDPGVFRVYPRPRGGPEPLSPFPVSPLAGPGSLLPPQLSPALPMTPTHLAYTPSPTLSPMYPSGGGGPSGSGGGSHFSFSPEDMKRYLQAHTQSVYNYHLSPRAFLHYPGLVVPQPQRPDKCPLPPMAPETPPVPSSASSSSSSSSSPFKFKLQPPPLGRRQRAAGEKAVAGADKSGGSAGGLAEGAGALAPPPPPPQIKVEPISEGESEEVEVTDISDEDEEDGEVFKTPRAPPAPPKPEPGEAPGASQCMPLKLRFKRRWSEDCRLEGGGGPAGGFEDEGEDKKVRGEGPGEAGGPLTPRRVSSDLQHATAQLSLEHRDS
How it was run: as §1

ETV3L = biological target: T4, ETV3L (Homo sapiens, UniProt Q6ZN32 1-361)
T4 sequence: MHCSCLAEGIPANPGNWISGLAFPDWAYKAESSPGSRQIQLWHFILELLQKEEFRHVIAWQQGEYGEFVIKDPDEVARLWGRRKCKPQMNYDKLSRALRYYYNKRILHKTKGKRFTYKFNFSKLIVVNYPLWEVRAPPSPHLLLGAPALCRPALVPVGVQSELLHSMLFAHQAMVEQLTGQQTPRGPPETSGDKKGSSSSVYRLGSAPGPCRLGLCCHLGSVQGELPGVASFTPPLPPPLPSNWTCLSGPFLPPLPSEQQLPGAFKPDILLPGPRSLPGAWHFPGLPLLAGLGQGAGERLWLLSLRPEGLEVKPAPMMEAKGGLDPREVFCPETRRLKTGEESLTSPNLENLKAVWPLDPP
How it was run: as §1

ETS2 = biological target: T5, ETS2 (Homo sapiens, UniProt P15036 1-469)
T5 sequence: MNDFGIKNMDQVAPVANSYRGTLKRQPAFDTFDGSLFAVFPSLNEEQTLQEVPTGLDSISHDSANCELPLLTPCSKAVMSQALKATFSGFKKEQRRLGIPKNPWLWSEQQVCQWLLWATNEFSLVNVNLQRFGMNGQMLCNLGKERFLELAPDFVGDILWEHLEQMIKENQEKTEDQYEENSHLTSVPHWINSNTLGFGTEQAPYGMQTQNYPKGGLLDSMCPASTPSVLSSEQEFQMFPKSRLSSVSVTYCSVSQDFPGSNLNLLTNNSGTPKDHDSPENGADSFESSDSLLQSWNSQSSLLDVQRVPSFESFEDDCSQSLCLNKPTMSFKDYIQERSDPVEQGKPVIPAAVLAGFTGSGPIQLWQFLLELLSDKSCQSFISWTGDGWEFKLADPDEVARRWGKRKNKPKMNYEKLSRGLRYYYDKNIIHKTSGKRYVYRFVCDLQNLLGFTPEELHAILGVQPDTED
How it was run: as §1

SPDEF = biological target: T6, SPDEF (Homo sapiens, UniProt O95238 1-335)
T6 sequence: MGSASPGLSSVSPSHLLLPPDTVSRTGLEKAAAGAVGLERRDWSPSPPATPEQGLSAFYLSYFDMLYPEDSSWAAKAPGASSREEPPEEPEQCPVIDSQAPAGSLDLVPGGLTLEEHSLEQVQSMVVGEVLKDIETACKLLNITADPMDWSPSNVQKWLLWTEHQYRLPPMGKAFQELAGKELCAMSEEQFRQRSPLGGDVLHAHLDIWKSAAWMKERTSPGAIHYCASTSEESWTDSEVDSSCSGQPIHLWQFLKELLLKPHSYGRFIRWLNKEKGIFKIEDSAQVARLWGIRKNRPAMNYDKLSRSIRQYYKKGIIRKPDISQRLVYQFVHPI
How it was run: as §1

ETV7 = biological target: T7, ETV7 (Homo sapiens, UniProt Q9Y603 1-341)
T7 sequence: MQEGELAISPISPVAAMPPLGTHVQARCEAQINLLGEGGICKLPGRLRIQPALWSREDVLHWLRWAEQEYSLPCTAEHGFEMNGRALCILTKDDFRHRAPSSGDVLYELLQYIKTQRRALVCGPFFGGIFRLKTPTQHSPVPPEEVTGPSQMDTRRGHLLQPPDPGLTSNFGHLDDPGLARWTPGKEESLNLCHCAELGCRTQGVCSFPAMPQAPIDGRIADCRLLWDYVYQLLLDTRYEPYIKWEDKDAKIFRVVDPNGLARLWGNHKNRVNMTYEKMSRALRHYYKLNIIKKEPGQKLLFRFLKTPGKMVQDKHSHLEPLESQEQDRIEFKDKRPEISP
How it was run: as §1

ETV3 = biological target: T8, ETV3 (Homo sapiens, UniProt P41162-2 1-143)
T8 sequence: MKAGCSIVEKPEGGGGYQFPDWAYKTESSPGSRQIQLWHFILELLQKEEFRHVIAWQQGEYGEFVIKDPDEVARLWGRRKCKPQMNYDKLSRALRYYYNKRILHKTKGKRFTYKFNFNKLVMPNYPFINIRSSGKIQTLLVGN
How it was run: as §1

ETV6 = ETV6 (Homo sapiens, UniProt P41212 1-452)
Chain of ETV6 (P41212 whole entry): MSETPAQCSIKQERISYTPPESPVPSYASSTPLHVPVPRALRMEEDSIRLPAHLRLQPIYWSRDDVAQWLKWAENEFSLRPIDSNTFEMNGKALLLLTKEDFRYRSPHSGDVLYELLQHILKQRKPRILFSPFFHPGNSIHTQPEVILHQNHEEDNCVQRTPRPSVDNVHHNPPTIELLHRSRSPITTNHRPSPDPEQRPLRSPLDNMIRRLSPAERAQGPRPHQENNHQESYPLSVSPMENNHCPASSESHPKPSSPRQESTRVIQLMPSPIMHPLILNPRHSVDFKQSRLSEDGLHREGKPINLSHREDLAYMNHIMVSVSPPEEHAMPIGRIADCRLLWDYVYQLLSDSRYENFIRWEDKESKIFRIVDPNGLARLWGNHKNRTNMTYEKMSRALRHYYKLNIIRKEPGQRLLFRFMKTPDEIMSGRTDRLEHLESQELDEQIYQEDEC
How it was run: as §1

For GGTAAA, the binding signal (ELK4) was 1.11 fold enrichment (6-mer frequency, TF over GST control), the binding signal (ELF3) was 1.13 fold enrichment (6-mer frequency, TF over GST control) and the binding signal (ETV1) was 1.08 fold enrichment (6-mer frequency, TF over GST control). The binding signal (ERF) was 1.01 fold enrichment (6-mer frequency, TF over GST control), the binding signal (ETV3L) was 1 fold enrichment (6-mer frequency, TF over GST control) and the binding signal (ETS2) was 1.1 fold enrichment (6-mer frequency, TF over GST control). The binding signal (SPDEF) was 1.02 fold enrichment (6-mer frequency, TF over GST control), the binding signal (ETV7) was 1.12 fold enrichment (6-mer frequency, TF over GST control) and the binding signal (ETV3) was 1.06 fold enrichment (6-mer frequency, TF over GST control). The binding signal (ETV6) was 1.07 fold enrichment (6-mer frequency, TF over GST control).
